Measured values reported in publication PMC4336329 (PLoS ONE, 2015).
Out of some 310,000 compounds screened, about 14,000 (4.5%) showed an effect of 50% or more. The effect is printed as a negative number. For the sample, strong results were picked, then their nearest neighbours and some compounds at random.

Target: human ether-à-go-go-related gene (hERG) potassium channel (human, UniProt Q12809)
Experiment: primary screen, population patch clamp on CHO cells stably expressing hERG; higher = less effect of the substance
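Note: peak tail current of the secondary pulse compared with the same well before compound.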

human ether-à-go-go-related gene (hERG) potassium channel, sequence (Q12809 whole entry, looked up): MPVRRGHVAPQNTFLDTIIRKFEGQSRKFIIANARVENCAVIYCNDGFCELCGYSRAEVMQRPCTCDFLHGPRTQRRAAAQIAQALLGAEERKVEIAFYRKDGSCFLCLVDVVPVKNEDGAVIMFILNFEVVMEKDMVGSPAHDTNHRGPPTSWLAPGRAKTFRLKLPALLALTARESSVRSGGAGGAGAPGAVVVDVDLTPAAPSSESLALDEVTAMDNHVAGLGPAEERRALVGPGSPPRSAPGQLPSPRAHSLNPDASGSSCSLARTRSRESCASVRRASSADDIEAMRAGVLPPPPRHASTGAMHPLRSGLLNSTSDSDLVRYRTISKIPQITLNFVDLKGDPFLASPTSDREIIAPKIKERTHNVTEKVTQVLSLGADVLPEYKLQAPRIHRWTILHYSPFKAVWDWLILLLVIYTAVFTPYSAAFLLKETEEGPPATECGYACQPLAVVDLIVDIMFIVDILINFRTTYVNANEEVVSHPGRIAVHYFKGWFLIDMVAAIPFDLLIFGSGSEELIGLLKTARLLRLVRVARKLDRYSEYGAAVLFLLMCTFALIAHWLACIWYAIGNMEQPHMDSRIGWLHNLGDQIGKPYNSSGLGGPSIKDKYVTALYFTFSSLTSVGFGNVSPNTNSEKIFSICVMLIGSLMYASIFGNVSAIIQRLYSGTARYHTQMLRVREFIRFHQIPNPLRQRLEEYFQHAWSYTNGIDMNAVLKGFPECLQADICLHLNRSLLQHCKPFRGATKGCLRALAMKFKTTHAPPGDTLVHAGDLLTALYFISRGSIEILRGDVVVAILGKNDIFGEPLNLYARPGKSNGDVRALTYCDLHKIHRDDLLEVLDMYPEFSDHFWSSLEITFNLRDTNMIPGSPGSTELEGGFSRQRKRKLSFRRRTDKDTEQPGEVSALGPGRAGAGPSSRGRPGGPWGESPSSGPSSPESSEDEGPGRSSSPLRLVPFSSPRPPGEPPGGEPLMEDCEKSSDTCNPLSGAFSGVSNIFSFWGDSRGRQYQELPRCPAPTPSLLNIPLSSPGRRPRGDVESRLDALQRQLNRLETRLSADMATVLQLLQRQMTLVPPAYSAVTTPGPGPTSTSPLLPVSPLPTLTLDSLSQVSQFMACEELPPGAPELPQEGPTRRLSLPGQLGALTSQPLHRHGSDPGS

In order of rising “hERG current change (%, negative = inhibition) at 10uM” value:
1. CCN(CC)CCN1C(=O)c2ccccc2NC1c1ccc(Br)cc1 (stereo not shown)  -85.7%
2. COc1cccc(NC(=O)CN(C)C(=O)c2ccc(NC3CC3)c([N+](=O)[O-])c2)c1  -73.4%
3. O=C1c2ccccc2NC(c2cccc(F)c2)N1Cc1ccccc1 (stereo not shown)  -71.1%
4. CN(CC(=O)Nc1cccc(F)c1)C(=O)c1ccc(NC2CC2)c([N+](=O)[O-])c1  -68.5%
5. CCN(CC)CCN1C(=O)c2ccccc2NC1c1cccc(F)c1 (stereo not shown)  -68.2%
6. COc1cccc(NC(=O)CN(C)C(=O)c2ccc3c(c2)CC(c2ccccc2)OC3=O)c1 (stereo not shown)  -66.9%
7. CCN(CC)CCN1C(=O)c2ccccc2NC1c1ccc(C)cc1 (stereo not shown)  -66.1%
8. CCN(CC)CCN1C(=O)c2ccccc2NC1c1ccc(F)cc1 (stereo not shown)  -64.3%
9. COc1ccc(C2Nc3ccccc3C(=O)N2Cc2ccccc2)cc1CN1CCOCC1 (stereo not shown)  -63.5%
10. COC(=O)Cc1c[nH]c2cccc(OCC(O)CN(Cc3ccccc3)C(C)C)c12.O=C(O)c1ccccc1O (stereo not shown)  -63%
11. CCOc1ccc(NC(=O)CN(C)C(=O)c2ccc(NC3CC3)c([N+](=O)[O-])c2)cc1OCC  -59%
12. CN1CCN(c2ccc(NC(=O)c3ccc([N+](=O)[O-])o3)cc2Cl)CC1  -57.3%
13. C#CC[N+](C)(C)CCCCCCCCC.[Br-]  -54.9%
14. C#CC[N+](C)(C)CCCCCCCCCCCC.[Br-]  -50.7%
15. CC(=O)N1CCN(c2ccc(NC(=O)c3ccc([N+](=O)[O-])o3)cc2Cl)CC1  -50%
16. CCOc1ccc(NC(=O)CN(C)C(=O)c2ccc(N3CCCC3)c([N+](=O)[O-])c2)cc1OCC  -49.1%
17. CC#CC[N+](C)(C)CCCCCCCCCC.[Br-]  -48.8%
18. O=C1c2ccccc2NC(c2cccc(F)c2)N1Cc1ccco1 (stereo not shown)  -48.6%
19. COc1ccc(NC(=O)CN(C)CC(=O)Nc2ccc(Cl)cc2[N+](=O)[O-])cc1  -48%
20. CN(CC(=O)Nc1cccc(F)c1)C(=O)c1ccc(N2CCCC2)c([N+](=O)[O-])c1  -46.7%
21. CCN(CC)CCN1C(=O)c2ccccc2NC1c1ccc(N(C)C)cc1 (stereo not shown)  -46.6%
22. CCN(CC)CCN1C(=O)c2ccccc2NC1c1ccccc1F (stereo not shown)  -46.3%
23. COc1ccc(Cl)cc1NC(=O)CN(C)C(=O)c1ccc2c(c1)CC(c1ccccc1)OC2=O (stereo not shown)  -41.8%
24. CCN(CC)CCN1C(=O)c2ccccc2NC1c1cc(OC)c(OC)c(OC)c1 (stereo not shown)  -40.7%
25. CC#CC[N+](C)(C)CCCCCCCC.[Br-]  -40.1%
26. C#CC[N+](C)(C)CCCCCCCCCC.[Br-]  -38.4%
27. COc1cccc(NC(=O)CN(C)C(=O)c2ccc(N3CCOCC3)c([N+](=O)[O-])c2)c1  -37.6%
28. O=C1c2ccccc2NC(c2ccccc2)N1Cc1ccccc1 (stereo not shown)  -35.2%
29. CC(C)N(Cc1ccccc1)CC(O)COc1ccc(S(=O)(=O)N2CCOCC2)cc1Cl (stereo not shown)  -32.3%
30. CC(C)NC(=O)c1cc(-c2ccco2)nn1-c1ccc(Cl)cc1  -27.4%
31. COc1ccc(C2Nc3ccccc3C(=O)N2c2ccccc2)cc1CN1CCOCC1 (stereo not shown)  -26.7%
32. COC(=O)C1=C(C)N(Cc2ccccc2)C(=NCc2cc(OC)c(OC)c(OC)c2)N[C@H]1c1cccc(F)c1  -23%
33. CC1CCCCC12NC(=O)N(CC(=O)NCCc1ccc(F)cc1)C2=O (stereo not shown)  -19.7%
34. CCCN1C(=O)c2ccccc2NC1c1ccc(Br)cc1 (stereo not shown)  -18.1%
35. O=[N+]([O-])c1ccc(/C=N/Nc2nc(N3CCCCC3)nc(N3CCCCC3)n2)o1  -18.1%
36. O=C(N/N=C/c1cccc(OC(=O)c2ccccc2Cl)c1)c1cccnc1  -17%
37. CN1CCN(c2ccc(NC(=O)c3ccco3)cc2Cl)CC1  -16.8%
38. C#CC[N+](C)(C)CCCCCCCC.[Br-]  -15.9%
39. O=C(NCCNC1CCN(Cc2ccccc2)CC1)c1cccs1  -15.2%
40. COc1cccc(NC(=O)CN(C)C(=O)c2ccc(N3CCCCC3)c([N+](=O)[O-])c2)c1  -12.9%
41. CC(=O)N1CCN(c2ccc(NC(=O)c3ccc(N4CCCC4)c([N+](=O)[O-])c3)cc2Cl)CC1  -12.4%
42. Br.COc1ncnc2c1N=C1CC(C)(C)CC(N)=C1S2  -10.4%
43. O=C1c2ccccc2NC(c2ccc(F)cc2)N1Cc1ccccc1 (stereo not shown)  -9.65%
44. CN(CC(=O)Nc1cccc(F)c1)C(=O)c1ccc(N2CCCCC2)c([N+](=O)[O-])c1  -8.94%
45. COc1ccc(CNC(=O)c2cnc3cc(C)ccn3c2=O)cc1  -8.79%
46. Cc1cccc(NC(=O)CN(C)S(=O)(=O)c2ccc3c(c2)n(C)c(=O)c(=O)n3C)c1C  -7.72%
47. CCCN1C(=O)c2ccccc2NC1c1ccc(Cl)cc1 (stereo not shown)  -7.23%
48. COc1ccc(NC(=S)N2CCN(Cc3cccc(F)c3)CC2)c(OC)c1  -6.36%
49. Cc1oc(-c2ccccc2)nc1CN1C(=O)C(C)N=C(c2ccccc2F)c2cc(Cl)ccc21 (stereo not shown)  -5.78%
50. Cc1ccc2[nH]c3c(=O)n(CC(=O)Nc4ccccc4N4CCN(C)CC4)ncc3c2c1  -5.73%
51. CCCN1C(=O)c2ccccc2NC1c1ccc(C)cc1 (stereo not shown)  -4.35%
52. Cc1cccc(CN2C(=O)/C(=C\c3ccc(C(=O)NCCCN4CCN(C)CC4)cc3)Oc3ccccc32)c1  -4.13%
53. O=C(C[n+]1cc(-c2ccc(Cl)c(Cl)c2)n2c1CCC2)c1cccs1.[Br-]  -3.09%
54. CCCCNC(=O)c1ccc2c(c1)N(CC)C(=O)CS2  -2.74%
55. COc1ccc(C2Nc3ccccc3C(=O)N2O)cc1CN1CCOCC1 (stereo not shown)  -2.72%
56. COc1ccc(C(=O)N2C(=S)NC(=O)/C2=C\c2ccc(C)cc2)cc1  -2.42%
57. O=C(O)CCC(=O)N(Cc1cccs1)Cc1cccs1  -2.07%
58. CC(=O)Nc1ccc(S(=O)(=O)NCCC(=O)Nc2ccc(C)c(F)c2)cc1  -0.433%
59. CCOc1ccc(NC(=O)CN(C)C(=O)c2ccc(C3SCCS3)cc2)cc1OCC  -0.427%
60. CC(=O)c1c(C)oc2ccc(OCc3ccccc3)cc12  0.181%
61. CC(=O)N1CCN(c2ccc(NC(=O)c3ccco3)cc2Cl)CC1  0.303%
62. COc1ccc(COCC(O)CN(Cc2ccccc2)C(C)C)cc1OC (stereo not shown)  0.398%
63. COc1cccc(NC(=O)CN(C)C(=O)c2ccc3ccccc3c2)c1  1.99%
64. COc1ccc(C(=O)Cn2nnc(-c3ccccc3NC(=O)C3CCCCC3)n2)cc1  2.23%
65. Cc1cc(/C(O)=C2\C(=O)C(=O)N(CCN(C)C)C2c2ccncc2)ccc1OCc1ccccc1 (stereo not shown)  3.21%
66. Cc1ccccc1CNC(=O)Nc1cccs1  3.67%
67. Nn1c(SCC(=O)NC2CCCCC2)nnc1-c1ccco1  4.3%
68. O=c1cc(-c2ccccc2)[nH]c2ccc(F)cc12  5.52%
69. S=C1NC(c2ccccc2)=CC(c2ccccc2)N1 (stereo not shown)  6.64%
70. CCCN1C(=O)c2ccccc2NC1c1ccc(Cl)c(Cl)c1 (stereo not shown)  6.85%
71. COc1ccc(OC)c(/C=C(\C)C(=O)c2c(C)cc(C)[nH]c2=O)c1  7.34%
72. O=C(N/N=C/c1cccc2ccccc12)c1ccccc1Cl  8.63%
73. COc1ccc(/C=C2/SC(=S)N(CCCC(=O)Nc3cccc(O)c3)C2=O)cc1  9.11%
74. CCC(C)[C@H]1CNC(=O)C(=O)N1CCCc1cc(OC)c(OC)c(OC)c1 (stereo partly shown)  9.16%
75. O=C(Nc1ccc(NC(=O)c2ccc([N+](=O)[O-])o2)cc1Cl)c1ccco1  9.42%
76. CC1(C)CC(NC(=O)Nc2ccc([N+](=O)[O-])cc2)CC(C)(C)N1  9.76%
77. CC(=O)NN1C(=O)/C(=C2/Sc3ccc(Cl)cc3N2C)SC1=S  10.6%
78. O=C(Nc1cccc2ccccc12)c1cccc([N+](=O)[O-])c1  11.6%
79. CCOC(=O)c1[nH]cnc1C(=O)Nc1ccc(C)cc1  11.6%
80. Cc1ccc(S(=O)(=O)N2CCN(c3ccccc3)CC2)cc1  13%
81. FC(F)(F)c1nnc2c(Sc3ccc(Cl)cc3)nc3ccccc3n12  13.5%
82. O=C(Cn1cc([N+](=O)[O-])cn1)NCc1ccccc1  20.9%
83. S=c1[nH]nc(Cc2sc(-c3ccccc3)nc2-c2ccccc2)o1  21.6%
84. O=C(Nc1cccc2cccnc12)c1ccc(Br)cc1Br  21.6%
85. Cc1ccc(NC2=NC(c3ccc(F)cc3)n3c(nc(C)cc3=O)N2)c(C)c1 (stereo not shown)  21.8%
